This note sets out measurements from PubChem BioAssay.

Structures are written as SMILES. Activity calls are given as the source filed them.

The subject of experiment [1] is PRMT1 (protein arginine N-methyltransferase 1). In words: PRMT1 binders on small-molecule microarrays, primary screen, biochemical, small-molecule microarray, 635 nm fluorescence (AID 1088).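 Also: binding of Prmt1 protein to compounds spotted on small-molecule microarray slides.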 The settings on record: small-molecule microarray binding, higher = more signal.
Experiment [2] can be described thus: yeast growth modulation, basal conditions, primary screen, YJM789 clinical isolate, OD600, 24 h (AID 1089).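 Also: growth of clinical yeast isolate S. cerevisiae YJM 789 seeded 1000 cells per well; test concentration not given here.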 Particulars: S. cerevisiae YJM789 growth, higher = more signal, called active from +8 up or from −8 down.
Experiment [3] is described as follows: fission yeast growth modulation, primary screen, strain 972, OD600, 24 h, no modulator (AID 1090).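 Also: basal condition with compound alone and no growth modifier present; test concentration not given here.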 Particulars: S. pombe 972 growth, higher = more signal, called active from +8 up or from −8 down.
The nature of experiment [4]: S. cerevisiae growth modulation with rapamycin, primary screen, strain BY4716, OD600, 96 h (AID 1091). Also: test concentration not given here. The settings on record: higher = more signal, called active from +8 up or from −8 down.
Experiment [5] concerns the target Torsin-1A-interacting protein 2 (Homo sapiens) (UniProt Q8NFQ8). Kind of experiment: LULL1 binders on small-molecule microarray, primary screen, cell lysate, human LULL1 lysate, 635/667 nm fluorescence (AID 1092).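 Also: probe is lysate of COS7 cells overexpressing human LULL1; score merges per-feature 667 nm fluorescence with signal-to-noise.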 The settings on record: hLULL1 lysate binding, 635 nm fluorescence, higher = more signal.
Experiment [6] is described as follows: E. coli growth modulation, two-sided OD650, primary screen, E. coli filamentation project, strain DRC41, 24 h (AID 1093).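 Also: MC1000 strain lacking acrAB efflux and sulA so SOS filamentation is blocked; test concentration not given here.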 Particulars: OD650, 24 h, higher = more signal, called active from +8 up or from −8 down.
Experiment [7] is described as follows: small-molecule microarray binders of probe aLefty2, primary screen, biochemical, biotinylated probe, 635/667 nm fluorescence (AID 1094).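 Also: score merges spot fluorescence near 667 nm with spot signal-to-noise ratio.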 The settings on record: higher = more signal.
In experiment [8] the test system is Noggin (protein binding on small-molecule microarray). Kind of experiment: Noggin binders on small-molecule microarray, primary screen, biochemical, 635/667 nm fluorescence (AID 1095).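 Also: score merges 667 nm feature fluorescence with signal to noise over triplicate slides.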 The settings on record: 635 nm fluorescence, higher = more signal.
Experiment [9] has as its target Neurogenic locus notch homolog protein 3 (Homo sapiens) (UniProt Q9UM47). In words: NOTCH3 binders on small-molecule microarray, primary screen, biochemical, 635/667 nm fluorescence (AID 1096). The settings on record: NOTCH3 binding, 635 nm fluorescence, higher = more signal.
The nature of experiment [10]: small-molecule microarray binders of probe aEGFR, primary screen, biochemical, biotinylated probe, 635/667 nm fluorescence (AID 1097).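 Also: probe is a biotinylated anti-EGFR antibody binding compounds printed on slides; score combines fluorescence near 667 nm and signal to noise of each spot.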 The settings on record: higher = more signal.

Sequence of Torsin-1A-interacting protein 2 (Homo sapiens) (Q8NFQ8 whole entry, looked up): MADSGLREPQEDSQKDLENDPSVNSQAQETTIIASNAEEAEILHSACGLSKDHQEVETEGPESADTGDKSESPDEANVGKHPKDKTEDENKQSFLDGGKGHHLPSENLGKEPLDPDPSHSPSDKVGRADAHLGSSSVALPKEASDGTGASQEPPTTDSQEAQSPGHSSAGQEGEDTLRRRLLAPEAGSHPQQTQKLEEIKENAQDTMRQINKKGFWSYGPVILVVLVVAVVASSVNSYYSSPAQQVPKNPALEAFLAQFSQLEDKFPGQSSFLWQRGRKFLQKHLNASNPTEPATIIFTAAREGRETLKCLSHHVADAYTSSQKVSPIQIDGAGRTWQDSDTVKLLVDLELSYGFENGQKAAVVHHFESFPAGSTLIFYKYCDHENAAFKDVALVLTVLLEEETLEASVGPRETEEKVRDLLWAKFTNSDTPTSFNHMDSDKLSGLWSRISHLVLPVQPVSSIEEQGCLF
Sequence of Neurogenic locus notch homolog protein 3 (Homo sapiens) (Q9UM47 whole entry, looked up): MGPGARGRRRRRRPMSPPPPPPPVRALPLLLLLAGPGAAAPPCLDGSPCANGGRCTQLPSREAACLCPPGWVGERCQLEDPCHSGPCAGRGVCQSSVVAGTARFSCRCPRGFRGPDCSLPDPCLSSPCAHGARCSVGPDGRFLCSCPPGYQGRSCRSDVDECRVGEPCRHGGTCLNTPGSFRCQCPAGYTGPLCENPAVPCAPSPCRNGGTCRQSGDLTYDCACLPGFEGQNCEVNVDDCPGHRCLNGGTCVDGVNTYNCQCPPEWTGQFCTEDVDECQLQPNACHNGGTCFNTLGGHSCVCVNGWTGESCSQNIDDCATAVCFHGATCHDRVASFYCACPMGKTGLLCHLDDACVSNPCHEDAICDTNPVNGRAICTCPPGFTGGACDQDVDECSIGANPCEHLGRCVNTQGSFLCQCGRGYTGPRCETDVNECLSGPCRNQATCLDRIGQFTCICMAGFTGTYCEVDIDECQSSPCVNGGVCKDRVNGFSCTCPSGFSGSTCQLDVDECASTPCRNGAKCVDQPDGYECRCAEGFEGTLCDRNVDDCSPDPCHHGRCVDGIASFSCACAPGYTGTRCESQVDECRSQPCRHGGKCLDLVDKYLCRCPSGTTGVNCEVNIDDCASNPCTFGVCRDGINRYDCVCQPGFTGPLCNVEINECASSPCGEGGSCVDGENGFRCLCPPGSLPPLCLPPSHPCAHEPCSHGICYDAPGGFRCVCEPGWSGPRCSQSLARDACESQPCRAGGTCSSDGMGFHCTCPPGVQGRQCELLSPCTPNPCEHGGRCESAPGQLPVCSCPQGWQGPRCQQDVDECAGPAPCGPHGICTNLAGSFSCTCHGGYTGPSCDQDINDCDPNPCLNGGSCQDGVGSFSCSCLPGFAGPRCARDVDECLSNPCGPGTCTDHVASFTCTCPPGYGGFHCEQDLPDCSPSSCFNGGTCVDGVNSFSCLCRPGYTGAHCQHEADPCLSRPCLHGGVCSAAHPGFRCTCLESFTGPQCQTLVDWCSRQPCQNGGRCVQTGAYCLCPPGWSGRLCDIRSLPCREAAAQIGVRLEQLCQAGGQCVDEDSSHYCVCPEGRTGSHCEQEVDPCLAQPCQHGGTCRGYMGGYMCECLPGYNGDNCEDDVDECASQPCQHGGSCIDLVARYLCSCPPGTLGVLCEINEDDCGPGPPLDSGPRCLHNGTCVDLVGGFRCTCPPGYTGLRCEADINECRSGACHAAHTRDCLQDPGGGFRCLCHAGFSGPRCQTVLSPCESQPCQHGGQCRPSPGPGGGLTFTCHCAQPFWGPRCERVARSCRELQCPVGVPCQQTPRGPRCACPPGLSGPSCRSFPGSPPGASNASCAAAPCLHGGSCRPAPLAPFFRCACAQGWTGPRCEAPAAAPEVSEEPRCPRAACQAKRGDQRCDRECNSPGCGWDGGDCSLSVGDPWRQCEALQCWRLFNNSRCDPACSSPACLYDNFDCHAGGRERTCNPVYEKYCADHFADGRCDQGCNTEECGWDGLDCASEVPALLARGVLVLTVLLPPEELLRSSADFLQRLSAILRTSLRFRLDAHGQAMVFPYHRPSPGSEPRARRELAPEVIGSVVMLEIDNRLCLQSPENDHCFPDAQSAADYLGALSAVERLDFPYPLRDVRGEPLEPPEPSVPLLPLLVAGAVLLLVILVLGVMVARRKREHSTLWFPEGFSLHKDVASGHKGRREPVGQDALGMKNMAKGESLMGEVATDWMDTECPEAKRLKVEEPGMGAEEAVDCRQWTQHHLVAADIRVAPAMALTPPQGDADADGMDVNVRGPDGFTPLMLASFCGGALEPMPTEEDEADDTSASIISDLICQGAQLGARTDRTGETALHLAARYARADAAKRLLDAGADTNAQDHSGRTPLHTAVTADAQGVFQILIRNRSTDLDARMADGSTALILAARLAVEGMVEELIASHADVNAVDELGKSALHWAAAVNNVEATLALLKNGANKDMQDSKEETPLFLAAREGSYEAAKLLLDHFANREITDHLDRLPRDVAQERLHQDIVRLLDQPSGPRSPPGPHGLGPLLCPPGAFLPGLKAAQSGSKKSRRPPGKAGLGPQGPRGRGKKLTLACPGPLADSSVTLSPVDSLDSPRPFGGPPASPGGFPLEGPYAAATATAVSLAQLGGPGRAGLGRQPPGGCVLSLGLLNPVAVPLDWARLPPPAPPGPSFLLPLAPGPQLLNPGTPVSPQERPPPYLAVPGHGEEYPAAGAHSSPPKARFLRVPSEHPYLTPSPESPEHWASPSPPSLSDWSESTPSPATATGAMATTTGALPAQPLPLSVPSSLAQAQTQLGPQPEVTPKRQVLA

As for `CC(C)C(=C=CC[C@H](O)c1ccccc1OCCO)C[C@H](O)c1cc(Cl)cc(Cl)c1O`, the composite z-score is 1.55 in experiment [1]; 2.71 in [5]; -0.226 in experiment [7]; 0.811 in [8]; 1.03 in experiment [9]; 0.0284 in experiment [10]. Moreover, the z-score in [2] was -0.088 (inactive); in [3], -2.34 (inactive); in experiment [4] it was -0.16 (inactive); in experiment [6], -0.0708 (inactive).
In the case of `COC(=O)[C@@]1(Cc2ccc(OC)cc2)[C@H]2c3cc(C(=O)N4CCCC4)n(CCn4cc([N+](=O)[O-])nc4C)c3C[C@H]2CN1C(=O)c1ccccc1`, the composite z-score in experiment [1] is -0.153; in [5], 3.38; in [7], 1.25; in experiment [8], 0.152; in experiment [9] it was 0.413; in experiment [10] it was 0.924. Also, the z-score was -0.382 (inactive) in [2], 0.28 (inactive) in [3], 0.725 (inactive) in experiment [4] and -1.01 (inactive) in experiment [6].
In the case of `CN(C)C(=O)[C@@]1(Cc2ccccc2CN=[N+]=[N-])COC(c2ccc(OCCCO)cc2)=N1`, the composite z-score was 0.688 in experiment [1]; 2.65 in experiment [5]; 0.0781 in [7]; -0.543 in [8]; 0.132 in experiment [9]; -0.152 in experiment [10]. In addition, the z-score in experiment [2] is -0.352 (inactive); in experiment [3] it was -7.06 (inactive); in experiment [4] it was 31.3 (active); in experiment [6], 2.21 (inactive).
As to `COC(=O)[C@@]1(Cc2ccccc2)N=C(c2ccc(OCCCO)cc2)O[C@H]1c1ccccc1CN=[N+]=[N-]`, the composite z-score in [1] is 1.55; in experiment [5] it was 2.27; in [7], -0.0747; in experiment [8], 1.05; in experiment [9], 0.129; in experiment [10], 0.0267. Further, the z-score in [2] was -0.605 (inactive); in [3] it was -0.129 (inactive); in [4], 29.9 (active); in experiment [6], 1.62 (inactive).
As for `COc1cc(C(O)C2C=CC3C(=O)N(c4ccccc4)C(=O)C3N2Nc2ccccc2)cc(OC)c1OC` (stereo not given), the composite z-score in experiment [1] was 1.54; in [5], 3.71; in experiment [7] it was 0.228; in experiment [8], -0.124; in experiment [9], 1.03; in experiment [10], 0.0473. Moreover, the z-score in [2] was -0.722 (inactive); in experiment [3] it was 0.82 (inactive); in experiment [4], -0.205 (inactive); in experiment [6], -0.651 (inactive).
Regarding `O=C1[C@@H]2[C@@H](CC(COc3ccccc3)=C([C@H](O)CCc3ccccc3)[C@@H]2CO)C(=O)N1Cc1ccccc1`, the composite z-score was 1.08 in experiment [1]; 1.39 in experiment [5]; -0.176 in experiment [7]; 0.127 in [8]; 0.453 in [9]; -0.0828 in experiment [10]. Besides, the z-score is 0.77 (inactive) in experiment [2], 0.369 (inactive) in experiment [3], 3.2 (inactive) in [4] and 0.707 (inactive) in experiment [6].
`CCCN1C(=O)[C@]2(CCC(=O)OC(C)(C)C)N=C(c3ccc(OCCCO)cc3)O[C@@H]2c2ccccc21`: the composite z-score in experiment [1] is 1.52; in experiment [5] it was 1.62; in experiment [7], 0.151; in experiment [8], 1.37; in experiment [9] it was 0.571; in experiment [10] it was -0.134. Also, the z-score in experiment [2] was -1.93 (inactive); in experiment [3], -0.474 (inactive); in experiment [4], 1.5 (inactive); in experiment [6] it was 0.916 (inactive).
With `C=CCC(OC(C)=O)[C@@H]1[C@@H](N(Cc2ccc(-c3cccc(C(F)(F)F)c3)o2)C(=O)Cc2ccc(F)cc2)c2cc(OCCCO)ccc2N1C(=O)Cc1ccc2ccccc2c1` (stereo not given in full), the composite z-score is -0.783 in [1]; -0.199 in experiment [5]; -0.118 in [7]; -0.244 in experiment [8]; -0.855 in [9]; -0.125 in [10]. The z-score was -0.554 (inactive) in [2], 0.181 (inactive) in [3], -0.669 (inactive) in [4] and -1.01 (inactive) in [6].
In the case of `C=C(CCCC)/C(=C/C[C@@H](OC(C)=O)c1ccc(CO)o1)c1cnc2ccccc2c1`, the composite z-score is 1.54 in experiment [1]; 1.92 in experiment [5]; -0.11 in experiment [7]; 1.57 in experiment [8]; 1.11 in experiment [9]; -0.0007 in [10]. Also, the z-score was 1.5 (inactive) in experiment [2], -0.57 (inactive) in experiment [3], 0.824 (inactive) in [4] and 0.688 (inactive) in experiment [6].
Turning to `COc1ccc([Si](C)(C)[C@H]2[C@H](CCO)O[C@@]3(C(=O)N(Cc4cccc(N(C=O)c5ccccc5)c4)c4ccccc43)[C@@H]2C)cc1`, the composite z-score came out at 1.56 in [1]; 2.91 in [5]; 0.0893 in experiment [7]; 0.785 in experiment [8]; 1.07 in experiment [9]; 0.0004 in [10]. Further, the z-score in [2] is 1.08 (inactive); in [3], 0.604 (inactive); in [4], 10.6 (active); in [6], 2.01 (inactive).
Regarding `Cc1ccc(S[C@]2(C(=O)NC(C)C)CC(=O)N(C3CCCCC3)[C@@H]2c2ccc(CO)cc2I)cc1`, the composite z-score in experiment [1] was 1.54; in experiment [5], 2.84; in experiment [7], -0.0977; in experiment [8], 0.7; in [9], 0.884; in [10], 0.0203. Further, the z-score in [2] was -1.15 (inactive); in experiment [3], 0.145 (inactive); in experiment [4], 2.68 (inactive); in [6], -0.317 (inactive).
For the molecule `C=CCNC(=O)[C@H]1[C@@H]2C(=O)O[C@@H](c3ccccc3)[C@@H](c3ccccc3)N2[C@@H](c2ccc(OCCO)cc2)[C@]12C(=O)Nc1ccc(C#CC3(O)CCCCCC3)cc12`, the composite z-score came to 1.53 in [1]; 2.11 in [5]; 0.323 in [7]; 1.4 in experiment [8]; 1.08 in experiment [9]; 0.0432 in [10]. The z-score in [2] is 2.3 (inactive); in experiment [3], 1.42 (inactive); in [4] it was 5.09 (inactive); in experiment [6], 1.61 (inactive).
For the molecule `CN(C)CCCC[C@@H]1NC(=O)[C@@H]2C[C@H](C(=O)NCCCCCN)[C@H](c3cccc(OCCO)c3)N2C1=O`, the composite z-score in experiment [1] was 1.32; in experiment [5] it was 1.96; in experiment [7] it was -0.0592; in [8] it was 1.17; in experiment [9] it was 1.04; in experiment [10] it was -0.0943. Further, the z-score is -5.45 (inactive) in experiment [2], -3.9 (inactive) in experiment [3], -0.962 (inactive) in experiment [4] and 2.65 (inactive) in experiment [6].
Take `COC(=O)C1=CC(CCCO)=CC(c2cccs2)N(Cc2cc3c(cc2Br)OCO3)C=C1C(=O)OC` (stereo not given): the composite z-score in experiment [1] is 1.56; in experiment [5], 3.17; in [7], 0.109; in [8], 0.404; in experiment [9] it was 1.12; in experiment [10], 0.236. The z-score in [2] was 0.74 (inactive); in experiment [3] it was -0.997 (inactive); in [4], 0.132 (inactive); in experiment [6] it was 0.923 (inactive).
